For 38 compounds, inhibition results are on record in PubChem BioAssay.

Values without a mark were called inactive. Activity calls are given as the source filed them.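 The calls were made as follows: active = inhibition of the reporter signal at or above 50%; inactive = inhibition below 50%.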

This assay can be described thus: inhibitors of poly I:C-induced TLR3 signaling, primary screen, cell-based, poly I:C stimulus, luciferase, 10K MLSCN set (AID 602277). As to conditions: HEK293-TLR3 RL24 IRF3 luciferase reporter, at 10 µM, stronger effect = higher value.
For the compound `c1ccc(C2CC3CC(c4ccco4)N2O3)cc1` (stereo not drawn), the inhibition is 16.9%. With `C(#CCN1CCOCC1)COCC#Cc1ccccc1` the figure was 30.6%; with `CN1CCN(c2c[nH]c(=O)[nH]c2=O)CC1`, 19.8%. Consider `CC(C)CC12CN3CCN(CC(C3)/C1=N/O)C2`, for which the inhibition was 21.5%. As for `CCCCOc1ccc(CN2CCN(CCO)CC2)cc1`, the figure is 10.1%. Turning to `CC(C)C(=O)c1cn(Cc2ccccc2C#N)c2ccccc12`, the inhibition was 20.1%. As for `Cc1ccc2nc(N3CCN(C)CC3)[nH]c2c1`, the figure is -98.1%; as for `COc1ccc(CC2C(=O)NC(=O)NC2=O)c(OC)c1`, -0.414%.

Turning to `N#Cc1ccccc1Cn1cc(C(=O)C2CC2)c2ccccc21`, the inhibition is 19.3%. With `CC(C)(C)C(O)C(Oc1ccc(Cl)cc1)n1cncn1` (stereo not drawn) the figure was 32.5%; with `O=C(CCCOc1ccc(Cl)cc1Cl)N1CCC2(CC1)OCCO2`, -38.8%; with `COc1ccc(CCn2c(O)c(C=NCCCN(C)C)c(=O)[nH]c2=O)cc1OC`, 8.09%. With `COC(=O)CC1(Cc2ccccc2)C(=O)NC(=O)NC1=O` the figure was 21.5%; with `Cc1ccc(CC2C(=O)N(C)C(=O)N(C)C2=O)s1`, 25%; with `Cc1oc2ccc(OC(=O)N(C)C)cc2c1C(=O)OC(C)C`, -11.8%. With `CCn1nc(-c2ccccc2)nc2c(=O)n(C)c(=O)nc1-2` the figure was 94.3% (active); with `O=c1[nH]c(=O)n(-c2ccc(F)cc2)c(O)c1C=Nc1ccccc1N1CCCC1`, 14.6%; with `O=C(c1sc2ccccc2c1Cl)N1CCC2(CC1)OCCO2`, -29.6%.

In the case of `CCn1c(C)c(C(=O)O)c2cc(OC)ccc21`, the inhibition was 22.2%. As for `Cc1cc(C)c(C(=O)CN2CCOCC2)c(C)c1`, the figure is 24.8%; as for `COC(=NC1CCCC1)C(O)c1c[nH]c2ccccc12` (stereo not drawn), 32.2%; as for `CN1C(=O)C(Cc2cccc3ccccc23)C(=O)N(C)C1=O`, 32.2%. As for `CCCCn1c(C)c(C(=O)OCC)c2c(CN3CCOCC3)c(O)ccc21`, the figure is 19.2%; as for `CN1C(=O)N(C)C(=O)C2(Cc3ccccc3N3CCOCC32)C1=O` (stereo not drawn), 24.6%. In the case of `CCOc1cccc(N2C(=O)CC(=O)NC2=O)c1`, the inhibition was 3.82%. As to `Nc1ccnn1C1CCNCC1`, the inhibition is 17.3%. `COc1ccc(CN2CCN(c3ccccc3F)CC2)c(OC)c1`: the inhibition is 24.2%.

As to `CCCNS(=O)(=O)c1ccc(OCC(=O)N2CCN(Cc3ccccc3)CC2)cc1`, the inhibition was -4.45%.

Regarding `CC1(C)Cc2c(sc3c2C(=O)NC(c2cccnc2)N3)CO1` (stereo not drawn), the inhibition was 5.63%. With `CC(=NCCCN1CCOCC1)c1c(O)n(-c2ccccc2C)c(=O)[nH]c1=O` the figure was 15%; with `COc1ccc(CC[n+]2cc(/N=C(\C)[O-])on2)cc1OC`, 25.3%. As for `C=CCn1c(O)c(C(C)=Nc2ccc(N(CC)CC)cc2)c(=O)[nH]c1=O`, the figure is 25.5%; as for `Cc1ccc(Cn2c(C)c3cnn(CC(=O)N4CCC5(CC4)OCCO5)c(=O)c3c2C)cc1`, -2.44%; as for `COC(=O)c1cncn1C(C)c1ccccc1` (stereo not drawn), 13.1%. With `CCN(CC)CCN=Cc1c(O)n(CCC2=CCCCC2)c(=O)[nH]c1=O` the figure was -117%; with `CC1=C(C(=O)N2CCC3(CC2)OCCO3)C2(CCC(C)CC2)OC1=O` (stereo not drawn), 31.1%; with `CCN1CCN(Cc2cc(Br)cc(OC)c2O)CC1`, 5.42%. Turning to `O=C(NC1(C(F)(F)F)Oc2ccc(Cl)cc2O1)N1CCC2(CC1)OCCO2` (stereo not drawn), the inhibition is 38.5%.
